Drawing on PubChem BioAssay (NCI), this text covers growth for eight molecules.

Test systems include HCT-15 colon; HT29 colon; SNB-75 CNS; SNB-19 CNS; U251 CNS; PC-3 prostate; SK-MEL-5 melanoma; UACC-62 melanoma; LOX IMVI melanoma; SK-MEL-28 melanoma; SK-MEL-2 melanoma; EKVX NSCLC; SN12C renal; UO-31 renal; TK-10 renal; ACHN renal; A498 renal; CCRF-CEM leukemia; MOLT-4 leukemia; SR leukemia.
What all share (assay): NCI-60 one-dose screen, 48 h (100 = growth as untreated, 0 = no growth, -100 = all killed)
What all share (details): 10 µM unless noted

This is part of a sample that, as a whole, favours compounds with a hit. Of some 83,000 tested, about 20% had one in any assay.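 Assay: single dose, 48 h. Readout: percent growth (0 = no net growth; negative = cell death). Active: <10.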 A number with no mark means an inactive call. The source made the active and inactive calls.

Turning to `CCCCc1n(Cc2ccc3ccccc3n2)cc[n+]1Cc1ccc2ccccc2c1`, the growth in the test on HCT-15 colon is 76.7%; with HT29 colon, -8.3% (active); in the test on SNB-75 CNS, 15.7%; with SNB-19 CNS it was 7.08% (active); in the test on U251 CNS, 5.73% (active); with PC-3 prostate, 1.01% (active). Also, the growth was -94.3% (active) with SK-MEL-5 melanoma; -57.7% (active) with UACC-62 melanoma; -26.5% (active) in the test with LOX IMVI melanoma; 0.554% (active) with SK-MEL-28 melanoma; -35.7% (active) in the test on SK-MEL-2 melanoma; 41.7% in the test with EKVX NSCLC. Besides, the growth with SN12C renal is 1.13% (active); with UO-31 renal it was 69.2%; in the test with TK-10 renal, -5.08% (active); in the test on ACHN renal, 61.2%; in the test on A498 renal, 7.02% (active); in the test on CCRF-CEM leukemia it was 6.45% (active). The growth was 4.42% (active) with MOLT-4 leukemia and -27.1% (active) with SR leukemia.

For the molecule `CSc1nc(-c2cccs2)c2c(N)[nH]nc2n1`, the growth in the test with HCT-15 colon is 99.6%; in the test on HT29 colon, 93.2%; in the test on SNB-75 CNS, 93.7%; in the test on SNB-19 CNS, 106%; in the test on U251 CNS, 98.9%; with PC-3 prostate, 93.6%. Further, the growth in the test on SK-MEL-5 melanoma was 101%; in the test with UACC-62 melanoma, 93.7%; in the test on LOX IMVI melanoma, 93.3%; with SK-MEL-28 melanoma, 114%; with SK-MEL-2 melanoma, 104%; in the test with EKVX NSCLC it was 73.1%. The growth was 109% in the test on SN12C renal; 84.1% in the test with UO-31 renal; 93.4% in the test on TK-10 renal; 101% with ACHN renal; 66.7% in the test on A498 renal; 109% in the test on CCRF-CEM leukemia. Moreover, the growth was 87% in the test with MOLT-4 leukemia and 73.3% in the test with SR leukemia.

On to `CCCCn1c(=O)c(/C=C/C(=O)/C=C/c2ccc(OC)cc2)cc2cc(Cl)ccc21`, for which the growth with HCT-15 colon was 27.5%; with HT29 colon it was 9.75% (active); with SNB-75 CNS it was 84.9%; in the test on SNB-19 CNS it was 47.5%; in the test on U251 CNS, -13.4% (active); in the test with PC-3 prostate, 39.5%. For the same molecule, the growth in the test with SK-MEL-5 melanoma is 78.9%; in the test on UACC-62 melanoma it was 76.2%; in the test on LOX IMVI melanoma it was 9.25% (active); in the test on SK-MEL-28 melanoma it was 115%; in the test on SK-MEL-2 melanoma it was 84%; in the test on EKVX NSCLC it was 91%. Moreover, the growth was 75.9% in the test with SN12C renal; 62.8% in the test on UO-31 renal; 112% with TK-10 renal; 103% in the test with ACHN renal; 91.6% with A498 renal; 29.2% in the test with CCRF-CEM leukemia. The results for the growth in the test on MOLT-4 leukemia and with SR leukemia were 44.4% and 3.16% (active), respectively.

Regarding `COc1ccc2cc(/C=C3\N=C(c4cc(OC)c(OC)c(OC)c4)OC3=O)c(OC)nc2c1`, the growth is 99.4% in the test on HCT-15 colon; 98.8% in the test with HT29 colon; 98.3% in the test on SNB-75 CNS; 94.6% with SNB-19 CNS; 92.8% in the test on U251 CNS; 93.6% in the test on PC-3 prostate. The growth in the test on SK-MEL-5 melanoma was 103%; with UACC-62 melanoma it was 89.7%; with LOX IMVI melanoma, 102%; in the test on SK-MEL-28 melanoma, 110%; with SK-MEL-2 melanoma, 106%; in the test on EKVX NSCLC it was 103%. The growth is 94.2% in the test on SN12C renal; 95.8% in the test with UO-31 renal; 106% with TK-10 renal; 101% with ACHN renal; 99.5% in the test on A498 renal; 111% with CCRF-CEM leukemia. In addition, the figures for the growth in the test on MOLT-4 leukemia and with SR leukemia were 94.8% and 95.8%, respectively.

In the case of `CCC1S/C(=N\N=C(/C)c2ccc[nH]2)N(c2ccccc2)C1=O` (stereo not given), the growth in the test with HCT-15 colon is 96.1%; in the test on HT29 colon, 87.4%; in the test with SNB-75 CNS it was 105%; with SNB-19 CNS, 106%; in the test with U251 CNS it was 108%; in the test on PC-3 prostate, 94.2%. Further, the growth in the test on SK-MEL-5 melanoma was 79%; in the test with UACC-62 melanoma, 101%; with LOX IMVI melanoma it was 110%; with SK-MEL-28 melanoma, 110%; in the test with SK-MEL-2 melanoma it was 124%; with EKVX NSCLC, 116%. Besides, the growth in the test with SN12C renal was 116%; in the test with UO-31 renal, 43%; in the test on TK-10 renal, 83.5%; in the test with ACHN renal, 102%; in the test with A498 renal it was 112%; in the test on CCRF-CEM leukemia it was -86.5% (active). Also, the growth in the test on MOLT-4 leukemia was -50% (active); in the test with SR leukemia, 32.5%.

As for `COC(=O)/C=C1\SC(=Nc2ccc(C(F)(F)F)cc2)N(CCc2c[nH]c3ccccc23)C1=O`, the growth was -71.4% (active) with HCT-15 colon; -34.1% (active) with HT29 colon; 59.2% with SNB-75 CNS; -51.7% (active) in the test on SNB-19 CNS; -87.8% (active) in the test on U251 CNS; -61.1% (active) in the test with PC-3 prostate. For the same molecule, the growth with SK-MEL-5 melanoma was -88.8% (active); with UACC-62 melanoma, -62.5% (active); in the test on LOX IMVI melanoma, -97% (active); in the test with SK-MEL-28 melanoma, -58.9% (active); in the test with SK-MEL-2 melanoma it was -54.1% (active); in the test on EKVX NSCLC it was -6.54% (active). Further, the growth in the test with SN12C renal was -65.1% (active); in the test with UO-31 renal it was -100% (active); with TK-10 renal, -33.7% (active); with ACHN renal, -100% (active); in the test on A498 renal, -48.5% (active); in the test on CCRF-CEM leukemia, 3.88% (active). Further, the growth is -11.4% (active) with MOLT-4 leukemia and -13.7% (active) in the test on SR leukemia.

As for `CCOC(=O)NC(Cc1ccccc1)c1ccccc1` (stereo not given), the growth in the test with HCT-15 colon was 106%; in the test with HT29 colon, 97.5%; with SNB-75 CNS, 100%; with SNB-19 CNS, 104%; in the test with U251 CNS, 99.9%; with PC-3 prostate it was 94.7%. The growth was 104% in the test with SK-MEL-5 melanoma; 97.5% with UACC-62 melanoma; 94.9% in the test on LOX IMVI melanoma; 115% in the test with SK-MEL-28 melanoma; 99.2% with SK-MEL-2 melanoma; 105% in the test with EKVX NSCLC. Also, the growth was 106% with SN12C renal; 93.2% in the test on UO-31 renal; 96% with TK-10 renal; 109% in the test with ACHN renal; 94% in the test with A498 renal; 98.1% with CCRF-CEM leukemia. For the same molecule, the growth is 85.8% in the test with MOLT-4 leukemia and 81.7% in the test with SR leukemia.

As to `Nc1c(C(=O)Nc2ccccn2)sc2nc3c(cc12)CCCCCC3`, the growth in the test on HCT-15 colon is 20.2%; with HT29 colon, 3.49% (active); in the test on SNB-75 CNS, -1.5% (active); in the test with SNB-19 CNS it was 22.3%; with U251 CNS, 16%; in the test on PC-3 prostate, 20.9%. For the same molecule, the growth in the test on SK-MEL-5 melanoma was 9.47% (active); in the test on UACC-62 melanoma, 24.8%; with LOX IMVI melanoma, 36.2%; with SK-MEL-28 melanoma it was 51.2%; in the test on SK-MEL-2 melanoma it was 11.5%; with EKVX NSCLC it was 31.8%. Also, the growth in the test with SN12C renal is 39.2%; in the test on UO-31 renal, 35.5%; in the test on TK-10 renal, 35.7%; with ACHN renal, 36.1%; in the test with A498 renal it was 15%; in the test with CCRF-CEM leukemia, 5.58% (active). In addition, the growth in the test on MOLT-4 leukemia was 16.3%; with SR leukemia, 7.99% (active).
